H9c2 protect: modulators protecting cardiomyocytes from myocardial damage; H9c2 cardiomyocytes, H2O2 injury protection, ATPLite, 2 h; protection from H2O2 cell death, % at 20 µM; 0.63% of 360,000 active;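 active = compounds giving at least 50% protection of heart cells from peroxide-induced death in the single-dose screen, raw or plate-pattern-corrected value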;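 also: 0% = DMSO wells with peroxide and 100% = DMSO wells without peroxide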
sPLA2-III inh: Blocks human group III sPLA2 activity; AID 743126; 0.56% of 370,000 active; Q9NZ20; inhibition, % at 12.2 µM; QFRET BODIPY PC-A2 liposome hydrolysis, fluorescence;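 active = inhibition above mean plus 3 SD of compounds lying within the high and low control bounds, cut at about 19% in these data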;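 also: 0% = median of test compound wells and 100% = no enzyme DMSO wells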
Target sequence (Q9NZ20 whole entry, looked up): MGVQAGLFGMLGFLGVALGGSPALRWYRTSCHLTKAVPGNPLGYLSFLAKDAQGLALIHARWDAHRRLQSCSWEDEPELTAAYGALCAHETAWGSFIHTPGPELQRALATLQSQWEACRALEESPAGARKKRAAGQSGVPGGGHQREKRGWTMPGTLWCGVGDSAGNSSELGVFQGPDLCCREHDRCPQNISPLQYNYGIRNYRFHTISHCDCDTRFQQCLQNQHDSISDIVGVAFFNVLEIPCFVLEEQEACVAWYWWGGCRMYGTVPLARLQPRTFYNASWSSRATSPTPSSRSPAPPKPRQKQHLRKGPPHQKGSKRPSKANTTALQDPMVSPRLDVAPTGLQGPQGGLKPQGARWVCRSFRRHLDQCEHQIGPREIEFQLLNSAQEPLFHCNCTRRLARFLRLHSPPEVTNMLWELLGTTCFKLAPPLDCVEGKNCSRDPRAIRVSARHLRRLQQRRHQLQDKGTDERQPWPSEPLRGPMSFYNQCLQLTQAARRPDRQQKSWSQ
DAGLB inh: diacylglycerol lipase beta (human) inhibition. Q8NCG7. HEK293T DAGLB membrane lysate, EnzChek fluorogenic substrate. inhibition, % at 5.17 µM. 0.059% of 340,000 active; in the data active = inhibition above about 34%;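 also: 0% = enzyme with vehicle and 100% = wells lacking enzyme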
ABHD5 PLIN5 PPI: blocks binding of human ABHD5 to perilipin-5; Split G. princeps luciferase complementation, luminescence, 4 h; inhibition, % at 4 µM; 0.78% of 360,000 active; Q00G26+Q8WTS1; AID 602281;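 active = inhibition above the mean inhibition across every tested compound plus 3 SD, cut at about 22% in these data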;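 also: 0% = DMSO only wells and the 100% control is not disclosed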
Rtt109 HAT inh: C. albicans Rtt109 histone acetyltransferase inhibition; Q5AAJ8; purified Rtt109/Vps75, ThioGlo CoA-SH fluorescence, 4 h; inhibition, % at 34.9 µM; 0.16% of 330,000 active; AID 540336;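 active = inhibition of at least 50% in every replicate; inconclusive = best replicate reaches 50% inhibition but some replicates fall short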
Myeloid diff MLP: compounds promoting myeloid differentiation. AID 624256. 1% of 360,000 active. ER-HoxA9 myeloid progenitors, lysozyme-GFP differentiation, flow cytometry. calls only at 10 µM;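 active = normalized GFP-positive differentiation at or above the plate's own cutoff, the solvent-only control mean plus 3 SD; inconclusive = no clear call, values can overlap the other calls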;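 also: cells exposed to compound for four days before flow analysis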
ABHD5-PLIN5 conf: ABHD5-PLIN5 interaction inhibition, confirmed | shares compounds with ABHD5 PLIN5 PPI | biochemical ABHD5-PLIN5 interaction, luminescence | inhibition, % at 4 µM | 67% of 2,200 active | AID 651612; in the data active = inhibition above about 23%;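 also: 0% = DMSO vehicle wells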
HNF4 split-luc: counter-screen for ABHD5-PLIN5 inhibitors: HNF4 split-luciferase; 77% of 2,200 active; AID 651674; HNF4 dimerization, luminescence, biochemical; inhibition, % at 4 µM; shares compounds with ABHD5 PLIN5 PPI;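 active = mean inhibition across replicate wells exceeding the computed hit threshold, cut at about 13% in these data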;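 also: light from luciferase halves that rejoin when HNF4 fusion proteins dimerize; 0% = DMSO only wells and the 100% control is not given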
Myeloid diff: compounds promoting myeloid differentiation; shares compounds with Myeloid diff MLP; ER-HoxA9 myeloid progenitors, GFP/Mac1 double-positive flow; calls only; 2% of 2,300 active;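 active = share of green or green-and-red cells above 9 and 9% in run 1 or 4 and 3% in run 2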
GFP autofluor: counter-screen for myeloid differentiation promoters: compound fluorescence | shares compounds with Myeloid diff MLP | ER-HoxA9 myeloid progenitors, no estrogen, GFP autofluorescence flow cytometry; vehicle wells 0%, positive control 100% | fluorescence response, % (concentration not given with the values) | 7.4% of 2,300 active;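 active = over 5% cells positive for green fluorescent reporter, or over 2% positive for both it and APC stain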;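 also: range taken on the double positive population between DMSO and positive control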
An asterisk follows results filed as active; i = inactive; u = inconclusive; x = no result given; + = active, no number. Compounds with a hit are over-represented: about 2.9% of the library has one in this group of screens.

SMILES	H9c2 protect	sPLA2-III inh	DAGLB inh	ABHD5 PLIN5 PPI	Rtt109 HAT inh	Myeloid diff MLP	ABHD5-PLIN5 conf	HNF4 split-luc	others
O=C(COC(=O)c1cccnc1)NC1CCCc2ccccc21 (stereo unspecified)	3	4	1	-1	-8	i	x	x
Cc1ccc(/C(O)=C2/C(=O)C(=O)OC2c2ccc(Cl)cc2)cc1 (stereo unspecified)	6	7	21	32*	5	i	57*	37*
CC(=O)N1CCN(c2nnnn2-c2ccccc2)CC1	10	-2	0	1	1	i	x	x
Cc1[nH]c2ccccc2c1C1=CC(=O)C=CC1=O	-28	15	4	49*	8	i	46*	80*
CCOC(=O)C1CCN(C(=O)CCc2nnc3ccc(NCc4ccco4)nn23)CC1	2	0	1	51*	-2	+	13	12	Myeloid diff=i;GFP autofluor=1
COc1ccccc1-n1c(CNc2ccc(F)cc2)nnc1SCC(=O)Nc1cc(C)on1	-13	-7	0	7	-3	i	x	x	Myeloid diff=i;GFP autofluor=0
O=C(COC(=O)c1cccc2ccccc12)Nc1cccnc1Cl	2	-7	-7	-10	-7	i	x	x
O=C1NC(C(=O)O)=CC(c2ccc([N+](=O)[O-])cc2)N1 (stereo unspecified)	5	1	1	-1	0	i	x	x
Cc1ccc(NC(=S)NCCc2ccccc2)nc1	-11	-4	-3	0	-3	i	x	x
CCOc1ccc2[nH]c(=O)c(CN(Cc3ccco3)Cc3nnnn3Cc3ccccc3)cc2c1	13	-5	4	18	3	i	x	x
CN(C)c1ccc2cc(S(=O)(=O)O)cc(O)c2c1	2	10	4	26*	4	i	9	13*
Cc1ccc(-n2c(=O)cc(N3CCN(C(=O)c4ccco4)CC3)[nH]c2=O)cc1	0	-1	3	37*	-1	i	2	3
O=C1C2C3C=CC(CC3)C2C(=O)N1/N=C/c1ccc(O)c(O)c1 (stereo unspecified)	6	11	0	-5	-3	i	x	x
O=C1/C(=C\c2ccco2)CCC/C1=C\c1ccco1	-6	-6	-16	49*	2	+	56*	82*	Myeloid diff=i;GFP autofluor=37*
O=C(O)C1CCCN1C(=O)Oc1ccccc1 (stereo unspecified)	-2	5	2	7	-15	i	x	x
Cc1ccc(N(Cc2ccccc2)C(=O)c2cccc(S(=O)(=O)N3CC(C)OC(C)C3)c2)cc1 (stereo unspecified)	-4	-6	-7	3	4	i	x	x
CC1CCC(C(=O)NNC(=O)c2cc(-c3ccco3)[nH]n2)CC1 (stereo unspecified)	-3	-5	-2	27*	-4	i	3	1
CCC(C(=O)Nc1sc(C(N)=O)c(C)c1C(=O)OC)c1ccccc1 (stereo unspecified)	1	-11	3	-7	-2	i	x	x	Myeloid diff=i;GFP autofluor=0
Cc1c2ccccc2c(C)c2c1ccc1ccccc12	-22	2	-8	-10	4	i	x	x
CCc1ccccc1NC(=O)Cn1nnc(-c2cccs2)n1	4	3	0	-1	0	i	x	x
Cc1ccc(CSCC(=O)N2CCN(c3ccc(F)cc3)CC2)cc1	-4	0	-1	9	5	i	x	x	Myeloid diff=i;GFP autofluor=1
CCOc1ccc(C(CC(=O)O)NC(=O)C(c2ccccc2)c2ccccc2)cc1OC (stereo unspecified)	-4	-2	1	-7	-2	i	x	x
O=C(N/N=C/CCc1ccccc1)c1ccc(CN2c3cccc4cccc(c34)S2(=O)=O)cc1	3	2	-13	6	-1	i	x	x	Myeloid diff=i;GFP autofluor=0
O=C(CN(C(=O)c1csnn1)c1ccc(F)cc1)NCc1ccc(F)cc1	8	-2	-3	9	-11	i	x	x
CC(C)C(NS(=O)(=O)c1cccc2nsnc12)C(=O)NC1CCCCC1C (stereo unspecified)	1	x	1	-1	-2	u	x	x
SMILES	H9c2 protect	sPLA2-III inh	DAGLB inh	ABHD5 PLIN5 PPI	Rtt109 HAT inh	Myeloid diff MLP	ABHD5-PLIN5 conf	HNF4 split-luc	others
O=C1COc2ccc(C(=O)/C=C/c3ccccc3)cc2N1	-6	-1	4	47*	-4	i	77*	62*	Myeloid diff=i;GFP autofluor=0
Cc1ccc(Nc2c(-c3ccccn3)nc3cc(C)ccn23)cc1	-4	2	6	6	x	i	x	x	Myeloid diff=i;GFP autofluor=0
O=C1OC(/C(=C\Nc2cc(Cl)ccc2O)[N+](=O)[O-])c2ccccc21 (stereo unspecified)	-7	3	1	62*	-5	i	15	50*	Myeloid diff=i;GFP autofluor=0
C(=C\c1ccco1)/C1=NN(c2ccccc2)C(c2ccco2)C1 (stereo unspecified)	-8	x	0	34*	0	+	27*	18*	Myeloid diff=i;GFP autofluor=2
COC(=O)C1=C(C)N(Cc2ccccc2)C(=NCC(C)C)N[C@H]1c1cccc(C(F)(F)F)c1	-11	x	5	24*	3	i	14	2
Cc1cccc(CN2CCc3c([nH]c4ccccc34)C2)c1	6	6	-2	-2	-4	i	x	x
O=C(c1cccnc1)N1CCN(Cc2cccc(Br)c2)CC1	1	6	-6	24*	1	i	1	8
Cn1c(CNC(=O)c2ccccc2F)nnc1SCc1nc2ccccc2c(=O)[nH]1	x	9	x	x	x	x	x	x
CN(C)c1ccc(CNCc2cccnc2)cc1	0	2	x	14	x	i	x	x	Myeloid diff=i;GFP autofluor=0
CNC[C@@H]1Oc2ccc(NS(=O)(=O)c3ccc(Cl)cc3)cc2C(=O)N([C@H](C)CO)C[C@@H]1C	1	-27	-2	25*	14	i	19	-4
FC(F)(F)c1cccc(NC(=S)N(CCCN2CCCC2)Cc2cccn2Cc2ccc(Cl)cc2)c1	-18	1	-3	42*	8	+	12	-12	Myeloid diff=i;GFP autofluor=41*
CCN(C(=O)CN1C(=O)S/C(=C\C=C\c2ccccc2)C1=O)C1CCS(=O)(=O)C1 (stereo unspecified)	-5	-5	-2	56*	-2	u	17	22*
C=C1C(=O)c2sccc2C(c2ccc(OC)c(OC)c2)C1COC(C)=O (stereo unspecified)	-14	5	10	79*	3	u	95*	108*
CCC(=O)N(CCC(c1ccc(C)cc1)c1ccco1)Cc1ccco1 (stereo unspecified)	-7	-6	2	26*	26	i	17	12	Myeloid diff=i;GFP autofluor=0

Bioassay records deposited in PubChem by several laboratories.
